Measured values published in the OligoGym collection.

Target: AHCY
Test: pooled miR-30 sensor sort-seq; sequence = guide strand
Conditions: shRNA
Also: reference of the scale not given here.

Row | Sequence | sensor-assay potency score (higher = more potent)
1 | ATGATGTCAATACAGCCTGTGG | -1.59
2 | TAGCTTGGTCAACTTCACATTC | -1.21
3 | TCTTTTAACATTATAGGCCAAA | -1.21
4 | TAGAGGTTGTCAAACTTGCTCT | -0.554
5 | TTGATGGGGTCAATCTCGGTGA | -1.04
6 | TTGGTGTGGATGAGGTTGGTGA | -1.01
7 | TAACAGTCTATTCTAACCCCTG | -0.522
8 | TTAACAGTCTATTCTAACCCCT | -0.371
9 | ATCTCGGTGATGATGACGCGGG | -1.23
10 | TTCAGCCACTGCCTCATCCAGC | -0.886
11 | AAACTTGCTCTTGGTGACGGAG | -1.03
12 | TCGGCCAGCAGGATGATGCGGC | -0.886
13 | TTGTCAAACTTGCTCTTGGTGA | -0.625
14 | ACACACAATGGCATCATCCTTC | -0.521
15 | TCATCTTGTAGAGGTTGTGGAC | -0.726
16 | TTAGCTTGGTCAACTTCACATT | -0.84
17 | TTCATCTGCTCAAAGTGCCGGC | -0.375
18 | TTGTAGAGGTTGTGGACCCCAG | -0.72
19 | TATAAGTCCACAGACCAGGTGA | 0.25
20 | TTGATGTTCACCTTCTCCACGG | 0.235
21 | TTACTCATCACGAAGCTGGGGT | 0.777

Target: AHDC1
Test: as above
Conditions: shRNA

Row | Sequence | sensor-assay potency score (higher = more potent)
22 | TCTGGTTCCAGTTGTAGCCGGG | 0.572
23 | ATGCTTGCCATCAAGCTCGGGA | -0.78
24 | TTGCTGTTAGCGCAGTCCTGGC | -1.57
25 | TTGAACTGGGTGCTGTCGGAGG | -0.689
26 | AACTCTGGGACTGAGACCGGGC | -0.558
27 | TTCTTCATCTTCAGCAGCGGGG | -0.945
28 | TTGGGTACCATGTAGCCACCGG | -0.207
29 | TAGCTTGCTGCTCGTCCTGGTG | -0.838
30 | TTTGTATGTGGTCTTGTTCCGC | 0.223
31 | TTGTATGTGGTCTTGTTCCGCC | -0.176
32 | TTGCGGGTAGAGACCACTGGGG | -0.627
33 | TTTGCGGGTAGAGACCACTGGG | -0.394

Target: AIG1
Test: as above
Conditions: shRNA

Row | Sequence | sensor-assay potency score (higher = more potent)
34 | TAAATGATCCAGAACACTGCTA | 0.31
35 | TAGAGCAGTAAGACAGCAGGAT | 0.285
36 | TTATCAGTAATGACTTTGGGAA | -0.914
37 | TAGTTACACAGGATAGAGCAGT | -0.722
38 | AATTCTTTAACACACAGTGAGG | -1.45
39 | TAATATAAAGGGCAGAACCGTC | -1.19
40 | TTCGGGTATATCATCTCTCTGT | -0.249
